Assay results from PubChem BioAssay AID720553 (National Center for Advancing Translational Sciences (NCATS), 2013).
Hit rate of the full screen: of about 340,000 compounds, about 3,300 (0.97%) were called active. Many of the other results were omitted from the sample, so actives are more common in it than they were. Unmarked numbers belong to inactive results.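 Rule for the calls: active = maximum activity change below -70%; inconclusive = maximum activity change from -70% to -50%; inactive = maximum activity change above -50%.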
% is set by controls: 0 for no effect and ±100 for the full control effect.

These compounds were tested on Potassium voltage-gated channel subfamily H member 2, brain isoform KCNH2 3.1 (human) (assay: qHTS for Inhibitors of KCHN2 3.1: Mutant qHTS). Details: U2OS KCNH2 3.1, thallium flux FluxOr; active compounds read low.
From the text: Many antipsychotic drugs that inhibit the neurotransmitter dopamine also bind to hERG1 channel which might help explain their antipsychotic activity but also produces cardiac side effects. The discovery of the novel KCNH2 3.1 isoform offers a potential new target for the development of antipsychotic drugs without cardiac side effects. This proposal will use a high throughput thallium flux assay developed for KCNH2 to screen compounds that modulate the activity of KCNH2 3.1. The wild type KCNH2 channel will also be screened in parallel to help define the selective modulators of this KCNH2 3.1 potassium channel. The resulting compounds will be validated in electrophysiology experiments. The availability of animal models will allow future testing in vivo for effects on memory and other aspects of animal physiology linked with psychosis. NIH Chemical Genomics Center [NCGC] NIH Molecular Libraries Probe Centers Network [MLPCN] MLPCN Grant: MH096539 Assay Submitter (PI): James Barrow, Johns Hopkins University, Lieber Institute for Brain Development
U2OS cells were resuspended in cell media containing 10% fetal calf serum (FCS) at a concentration of 2 million cells / mL. The solution was treated with the mutant (3.1) virus at 1.77 x 10^8 / mL and allowed to incubate at room temperature in the dark. After 4 hours of incubation, DMEM + 10% fetal bovine serum (FBS) was added to the cell solution. Three microliter was then dispensed into a 1536 tissue culture treated black assay plates which were incubated overnight at 37 C. Two microliter of loading buffer (HBSS + HEPES + Red40 dye quencher + FluxOr dye) was added and the assay plates were incubated for 45 min at room temperature in the dark. […] A stimulation buffer was added to the plate and the second kinetic read (2 min) was obtained. The rate constant was calculated from the kinetic reads and normalized to the positive and negative DMSO controls.
`C[C@@H]1CN([C@H](C)CO)C(=O)c2cc(-c3ccc(F)cc3)cnc2O[C@H]1CN(C)C(=O)c1ccc(F)cc1` showed an activity change of -4.52%. `c1ccc2c(c1)nnn2-c1ccncc1` was tested, and the activity change was 1.83%. `C[C@@H]1CN([C@H](C)CO)C(=O)CCCn2cc(nn2)CO[C@H]1CN(C)S(C)(=O)=O` was tested, and the activity change was 21.6%. For `CNC(=O)C1CCN(S(=O)(=O)c2c(C)noc2/C=C/c2cccc(C)c2)CC1`, the activity change was -0.856%. With `O=C(CCc1ccccc1)Nc1ccnn1C1CCN(Cc2ccc(OCCO)cc2)CC1` the activity change was -97.2% (active). Work on `CC(=O)Nc1c(-c2ccc(C)cc2)nc2ccc(Cl)cn12` yielded an activity change of 2.86%. `O=C(N/C(=C\c1ccc([N+](=O)[O-])cc1)C(=O)N1CCCCC1)c1ccco1` was tested, and the activity change was -4.37%. Work on `CC1CCc2[nH]c3ccc(C(=O)N(C)CC(=O)Nc4cccc(F)c4)cc3c2C1` (configuration not stated) yielded an activity change of 13.3%. With `COc1ccc(-c2ccc(CN3C(CC(C)C)C(=O)N(Cc4cn(CC5CCCCC5)nn4)CCS3(=O)=O)cc2)cn1` (configuration not stated) the activity change was -18%. `O=Cc1cn(CCOc2ccc(F)cc2)c2ccccc12` showed an activity change of -5.46%. `O=C(CSc1nc2[nH]ncc2c(=O)n1-c1ccccc1)N1CCCc2ccccc21` was tested, and the activity change was -184% (active). For `O=C(CCN1CCN(C/C=C/c2ccccc2)CC1)Nc1ccccc1Cl`, the activity change was -111% (active). Compound `O=C(OCc1ccccc1)N1CCC2CC1c1ccc(-c3ccc4c(c3)OCO4)cc12` (configuration not stated) has an activity change of 6.28%. Work on `CCN(CC)C(=O)C1=C(C)N(Cc2ccc(C(C)(C)C)cc2)C(=O)C(CC(=O)NCc2cccc3ccccc23)C1` (configuration not stated) yielded an activity change of -13.1%. Work on `O=C(OCc1cn([C@H]2C[C@H](c3ccccc3)N(C(=O)c3cccs3)C[C@@H]2O)nn1)c1ccccc1` yielded an activity change of -26.8%. In the case of `COc1cccc(NC(=O)CN(C)C(=O)c2cc(Cl)nc3ccccc23)c1`, the activity change is reported as 14.5%. With `Cc1cc(C)c2cc(C#N)c(N3CCNCC3)nc2c1` the activity change was 15.5%. For `O=C1c2ccccc2C(=O)c2c1cccc2N1CCN(Cc2ccccc2)CC1`, the activity change was -89.4% (active). With `COc1cc(C2C(C(=O)Nc3ccccc3OC)=C(C)Nc3ncnn32)ccc1O` (configuration not stated) the activity change was -70.3% (active). Compound `Cc1ccc(NC(=O)c2ccc(Oc3ncccn3)cc2)cc1` has an activity change of 10.8%. `CC1(C)Cc2c(C#N)c(SCc3nc4ccccc4[nH]3)nc(N3CCOCC3)c2CO1` showed an activity change of 1.1%. With `CC(C)(C)c1ccc(C(=O)NCc2nnc(SCC(=O)N3CCCc4ccccc43)n2-c2ccccc2)cc1` the activity change was -6.73%. For `CN1CCN(CCNC(=O)Nc2ccc([N+](=O)[O-])cc2)CC1`, the activity change was 4.38%. `Cc1sc2nc(-c3ccccc3F)oc(=O)c2c1C` gave an activity change of 9.16%. `O=C1C=C(c2cccc(Cl)c2)C[C@@H](c2ccc(F)cc2)C1` gave an activity change of 2.02%. In the case of `Cc1ccc(C(=O)N[C@H](C(=O)N2CCN(c3ncccn3)CC2)C(C)C)cc1`, the activity change is reported as 5.87%. For `COC(=O)c1ccc(/C=N/NC(=O)C(=O)N2CCCCCC2)cc1`, the activity change was 2.79%. With `CC(NC(=O)c1cc(-c2ccccc2)on1)c1ccccc1` (configuration not stated) the activity change was -114% (active). Compound `Cc1[nH]c2ccccc2c1C(=O)C(=O)NCc1nnnn1-c1cccc(F)c1` has an activity change of -6.04%. `COC(=O)N(C)C[C@@H]1OCc2cnnn2CCCC(=O)N([C@@H](C)CO)C[C@@H]1C` gave an activity change of 5.22%. Compound `Cc1ccc([C@H]2N[C@]3(CCCN(CC4CCCCC4)C3=O)[C@H]3C(=O)N(Cc4ccccc4)C(=O)[C@@H]23)cc1` has an activity change of -5.04%. With `CC(=O)c1ccc(OCC(=O)N(C)C2CCS(=O)(=O)C2)cc1` (configuration not stated) the activity change was -6.59%. For `CCCC(NC(=O)c1ccccc1)c1nc2ccccc2n1Cc1ccc(C(=O)OC)o1` (configuration not stated), the activity change was -82% (active). In the case of `CC1CN(C(=O)CCC(=O)NCCCN2CCC(Cc3ccccc3)CC2)c2cc(Cl)ccc2O1` (configuration not stated), the activity change is reported as -84.9% (active). For `CCOC(=O)N1CCN(CC(=O)Nc2ccc(F)cc2)CC1`, the activity change was -43.8%. Compound `CC(C)CC1C(=O)N(Cc2cn(CC3CCCCC3)nn2)CCS(=O)(=O)N1Cc1ccc(-c2ccc(Cl)cc2)cc1` (configuration not stated) has an activity change of 4.02%. For `CN1C(=O)/C(=C\c2ccc(-c3ccccc3)o2)SC1=S`, the activity change was -83.7% (active). With `C[C@@H]1CN([C@H](C)CO)C(=O)c2cc(Br)cnc2O[C@@H]1CN(C)Cc1cncnc1` the activity change was 6.02%. In the case of `CCCCC(=O)Nc1ccc(C(=O)NCCCn2ccnc2)cc1`, the activity change is reported as 4.23%. With `COc1ccc(NC(=O)CCCC2CCCCC2)c(OC)c1` the activity change was 8.96%. For `CN(C)/C=C(/C(=O)c1ccccc1Cl)S(C)(=O)=O`, the activity change was -180% (active). For `COc1ccc(CN2CN(C(C)C)CSC2=S)cc1`, the activity change was -82.5% (active). `O=C1CC[C@@H](C(=O)N2CSC[C@@H]2C(=O)Nc2ccc(C(F)(F)F)cc2)N1` showed an activity change of 0.48%. `CC(=O)c1ccc(NC(=S)N(Cc2ccccc2)C(C)C2CC2)cc1` (configuration not stated) was tested, and the activity change was -99.2% (active). `CC1CCCC(NC(=O)COC(=O)c2ccccc2C(=O)N(C)C2CCCCC2)C1C` (configuration not stated) showed an activity change of 7.73%. Work on `Cc1nc(N2CCC(C)CC2)c2c(C)c(C(=O)Nc3cc(F)ccc3C)sc2n1` yielded an activity change of -5.3%. `Cc1cccc(C(=O)C(O)(c2ccccc2)C2CCCCC2=O)c1` (configuration not stated) gave an activity change of -14.9%. With `CC(C)c1cc(C(=O)N(C)C2CCCN(Cc3ccccc3F)C2)n(C)n1` (configuration not stated) the activity change was -13.2%. For `C/C=C(\C)C(=O)NCCN1C2=NC[C@H](Cc3ccc(O)cc3)N2C[C@@H]1Cc1ccc(OC)cc1`, the activity change was -104% (active). `COC(=O)[C@H](Cc1ccccc1)NC(=O)N1CC(C)OC(C)C1` (some centres not stated) showed an activity change of -5.69%. For `CC(C)N(Cc1ccccc1)C(=S)Nc1ccc(OC(F)F)cc1`, the activity change was -14.2%. In the case of `CCCCN1CC(C)(C)[C@H](CC(=O)Nc2ccc(Br)cc2)C1=O`, the activity change is reported as 5.46%. Compound `C[C@H](CO)N1C[C@H](C)[C@@H](CN(C)C(=O)c2cccc(F)c2)Oc2cc(-c3cncnc3)ccc2S1(=O)=O` has an activity change of -2.89%. For `C[C@@H]1CN([C@@H](C)CO)C(=O)CCCn2nncc2CO[C@H]1CN(C)Cc1ccc(C(F)(F)F)cc1`, the activity change was 15.2%. Compound `COCCCN1C(=O)C(CC(=O)NCc2cccs2)CC(C(=O)N2CCOCC2)=C1C` (configuration not stated) has an activity change of 3.81%. In the case of `C=CCNC(=O)COC(=O)c1ccccc1C(=O)N(C)C1CCCCC1`, the activity change is reported as -110% (active). `CCN1C(=O)[C@H]2[C@@H](c3ccc(C(F)(F)F)cc3)N[C@]3(CCCN(Cc4ccc(Br)cc4)C3=O)[C@H]2C1=O` was tested, and the activity change was -2.79%. In the case of `O=C(NCCCN1CCN(c2ccc(F)cc2)CC1)Nc1ccc([N+](=O)[O-])cc1`, the activity change is reported as -86.7% (active). `C#CCOCCOCCOCCNc1nc(N2CCN(C(=O)C(Cc3ccc(O)cc3)n3cc(C(N)CC(C)C)nn3)CC2)nc(N2CCN(C(=O)C(Cc3ccc(O)cc3)n3cc(C(N)C(C)CC)nn3)CC2)n1` (configuration not stated) showed an activity change of -9.18%. `Cc1ccc(NC(=S)N/N=C2/CCCc3c(C)cc(C)cc32)cc1` showed an activity change of -3.22%. For `COc1ccc(-c2ccc(CN3C(CC(C)C)C(=O)N(Cc4cn(CC5CCCCC5)nn4)CCS3(=O)=O)cc2)cc1` (configuration not stated), the activity change was -16.5%. `CC1=C(C(=O)N(C)C)CC(CC(=O)NCCN2CCOCC2)C(=O)N1Cc1ccccc1` (configuration not stated) was tested, and the activity change was -16.9%. In the case of `Cc1ccc(CN(C)Cc2cc(=O)oc3cc(C)c(Cl)cc23)cc1`, the activity change is reported as -12.5%. `C#CC(CCN1CCCCC1)(OC)c1ccccc1` (configuration not stated) showed an activity change of 58.1%. `O=C(COc1ccc([N+](=O)[O-])cc1Cl)Nn1cnnc1` showed an activity change of -17.4%. `O=S1(=O)CCN(C2CCCCCCCCCCC2)CC1` showed an activity change of -0.635%. `CCOC(=O)CSc1nc2c(sc(=S)n2CCc2ccccc2)c(=O)n1Cc1ccco1` was tested, and the activity change was -91% (active). With `COc1cccc(-n2c(SCC(=O)NC3CCCCC3)nc3n[nH]c(C)c3c2=N)c1` the activity change was 13.7%. Compound `COc1ccc(S(=O)(=O)N2CCN(CC(=O)N3CCNC3=O)CC2)cc1OC` has an activity change of 12.9%. Compound `COc1ccc(S(=O)(=O)NCC(c2ccc(C)cc2)N2CCN(C)CC2)cc1OC` (configuration not stated) has an activity change of -2.06%. In the case of `Cc1cn([C@H]2C[C@H](O)[C@@H](CNC(=O)[C@H](N)Cc3cccnc3)O2)c(=O)[nH]c1=O`, the activity change is reported as 0.448%. For `CCCCCC(O)(CCN1CCCCC1)c1ccccc1` (configuration not stated), the activity change was -102% (active). `Cc1cc2oc(=O)cc(CN3CCN(S(=O)(=O)c4cccs4)CC3)c2cc1C(C)C` was tested, and the activity change was -5.54%. For `CCOC(=O)C1CCN(C(=O)COc2cc(C)c(Br)c(C)c2)CC1`, the activity change was -6.53%. `CCn1c(-c2cccnc2Cl)nc2cc(C)c(C)cc21` gave an activity change of 1.97%. With `COc1ccc(CN2CCC(n3nccc3NC(=O)CCCc3ccccc3)CC2)cc1C` the activity change was -86.2% (active). Work on `O=C(CN1CCCCCC1)Nc1ccc(Cl)cc1F` yielded an activity change of 7.99%. `CN1OC[C@@H]2CN(C(=O)c3ccc(-c4ccccc4)cc3)[C@H](c3ccc(-c4cccc(F)c4)cc3)C[C@@H]21` showed an activity change of -5.34%. With `O=C(CSc1nnc(-c2cccnc2)n1Cc1ccco1)c1ccc(Cl)c(Cl)c1` the activity change was -12.1%. `CCn1c(CNS(=O)(=O)c2ccc(Cl)cc2)n[nH]c1=S` gave an activity change of -7.51%. Work on `COc1ccccc1NC(=O)C1=C(C)Nc2ncnn2C1c1ccc(C)o1` (configuration not stated) yielded an activity change of 0.24%. In the case of `CC1=C(C(=O)Nc2cccc(C(=O)NCC(C)c3ccccc3)c2)SCCO1` (configuration not stated), the activity change is reported as 3.22%. `CC(C)Oc1ccc(CN2CCC(n3nccc3NC(=O)c3cccnc3)CC2)cc1` was tested, and the activity change was -80.6% (active). `Cc1ccc2nc(N(CCN(C)C)C(=O)C3=COCCO3)sc2c1` was tested, and the activity change was -3.64%. `C[C@@H]1Cn2cnc(C(=O)Nc3ccc(CNC(=O)OC(C)(C)C)cc3)c2C(=O)N1` gave an activity change of -19.4%. In the case of `CCOC(=O)c1cc(-c2sc(NC(=O)c3ccccc3)nc2C)n(CCO)n1`, the activity change is reported as -0.33%. Work on `O=C(NC1CCCC1)c1cc(-c2ccccc2)on1` yielded an activity change of 4.52%.
